The results in this text go back to ChEMBL document CHEMBL1157539, “Thousands of chemical starting points for antimalarial lead identification” (Nature, 2010).

The experiment has as its system Plasmodium falciparum. The experiment can be described thus: GSK_TCMDC: Inhibition of Plasmodium falciparum 3D7 in whole red blood cells, using parasite LDH activity as an index of growth. Test compounds present at 2uM. The experiment is classed as functional.
As usually defined, the Inhibition is the share of the control response that was lost under treatment. `COc1cc(OC)c(NC(=O)C2c3ccccc3C(=O)N(C)C2c2cccs2)cc1Cl` (stereo not given) returned an Inhibition of 99%. `O=C(NCc1cccs1)[C@H](Cc1ccccc1)Nc1ccnc(NCCc2ccc(F)cc2)n1.O=C(O)C(F)(F)F` gave an Inhibition of 85%. With `Cc1cccc2nc(-c3ccc(-c4ccc(CNCc5ccc(CN)cc5)cc4)s3)[nH]c12.O=C(O)C(F)(F)F` the figure was 100%; with `Cc1c(CNCCCNc2nc3ccccc3[nH]2)sc(C(F)F)c1Br.Cl`, 100%.

The molecule `CN(C)CCCOc1ccc(CCNCc2cccc(Oc3ccc(Cl)cc3)c2)cc1.O=C(O)C(F)(F)F` came in with an Inhibition of 94%.

Molecule `COc1ccc2ncc(Cl)c([C@@H](O)CN3CCC(NCc4cc5c(cn4)OCCO5)CC3)c2c1.Cl` showed an Inhibition of 100%. In turn, `CC(Nc1ccc2c(c1)OCCO2)C(=O)Nc1cc(C(F)(F)F)ccc1N1CCOCC1` (stereo not given) showed an Inhibition of 98%. Then `CCOc1ccc2c(=NN=Cc3ccc(OC)c(OC)c3)cc(C)[nH]c2c1`, with 100%.

Regarding `COc1ccc(-c2cnc3[nH]cc(-c4ccc(C(=O)O)c(C)c4)c3c2)cn1.O=C(O)C(F)(F)F`, the Inhibition was found to be 99%. For `Cc1cc(C2CCN(CCCCNC(=O)c3ccc(-c4ccc(C(F)(F)F)cc4)cc3)CC2)c(C)cc1OCC(N)=O`, the Inhibition was determined as 91%.

In the case of `Cl.Nc1c(C(=O)NCCCCN2CCN(c3nsc4ccccc34)CC2)sc2ccccc12`, the Inhibition is on record as 86%. `O=C(O)C(F)(F)F.O=S(=O)(NCCN1CCCC1)c1ccc(-c2ccc(CNCc3ccc(F)cc3)cc2)cc1`: the Inhibition is recorded as 94%. In turn, `NC1CCN(Cc2ccc(-c3ccc(-c4nc5ccccc5[nH]4)cc3)cc2)C1.O=C(O)C(F)(F)F` (stereo not given) had an Inhibition of 100%. Molecule `CN1CCCc2ccc(NC(=O)c3ccc(-c4cc(C(F)(F)F)nn4C)s3)cc2C1.O=C(O)C(F)(F)F` had an Inhibition of 88%.

The molecule `Cl.N=C(NCCCc1ccccc1)c1cccc(C(=N)NCCCc2ccccc2)n1` yielded an Inhibition of 98%. In the case of `COc1cc(CS(C)(=O)=O)ccc1Nc1nccc(-c2c(-c3cccc(NC(=O)c4c(F)cccc4F)c3)nn3ccccc23)n1`, the Inhibition is 92%. Then `Cc1cccc2nc(-c3cccc(-c4ccc(CNCc5ccc(S(C)(=O)=O)cc5)cc4)c3)[nH]c12.O=C(O)C(F)(F)F`, with 100%; and `COc1ccc2nccc([C@@H](O)CN3CCC(NCc4cc5ccccc5nc4O)CC3)c2c1.Cl`, with 97%; and `CCC1(CC)CN(c2ccccc2)c2ccc(O)cc2S(=O)(=O)C1CC(C)C` (stereo not given), with 96%. With `CON=C1CCC(Cn2ccnc2)(c2ccc(Cl)cc2Cl)CC1` (stereo not given) the figure was 100%; with `Cc1ccc2c(c1[N+](=O)[O-])N=NCC2Oc1ccccc1` (stereo not given), 91%; with `COc1ccc(Nc2nccc(N3CCC(NC(=O)c4cccc(NC(C)=O)c4)C3)n2)cc1` (stereo not given), 92%. With `CCOc1ccc(Br)cc1/C=C/C(=O)Nc1ccc(C2CCN(C)CC2)cc1` the figure was 100%; with `O=C(NC1CC1)c1ccc(Cn2c(SCc3cccc([N+](=O)[O-])c3)nc3ccccc3c2=O)cc1`, 91%. As for `O=C(Nc1ccc(-c2nc3ccccc3[nH]2)cc1)c1ccc(S(=O)(=O)N2CCCCCC2)cc1`, the Inhibition is listed as 97%.

As for `O=C(N[C@@H](Cc1ccccc1)CN1CCC(Oc2ccc(F)cc2)CC1)c1ccc(OCCCN2CCCCC2)cc1.O=C(O)C(F)(F)F`, the Inhibition stood at 100%.

As to `CCC(C)CN1CCN(c2cc(NC(=O)c3cccs3)ccn2)C(C)C1.O=C(O)C(F)(F)F` (stereo not given), the Inhibition turned out to be 88%.

`CC1CN(c2cnn(Cc3cccc(NC(=O)Nc4ccc(-c5ccccc5)cc4)c3)c(=O)c2Cl)CC(C)N1.O=C(O)C(F)(F)F` (stereo not given) showed an Inhibition of 100%. The molecule `Cc1cc(NCCc2ccccc2)nc(N/C(=N/CC(=O)OC(C)(C)C)Nc2ccc(C(F)(F)F)cc2)n1.I` had an Inhibition of 100%.

In turn, `O=C(c1cc(C(=O)Nc2ccc(F)cc2)c(=O)n(-c2ccc(F)cc2)c1)c1cc(Cl)ccc1O` came in with an Inhibition of 100%. With `Nc1ncnc2cc(-c3cccc(S(N)(=O)=O)c3)sc12` the figure was 98%; with `Cc1noc(-c2ccccc2)c1CN1CCCC2(CC(C(=O)NCc3cccc(F)c3F)=NO2)C1.O=C(O)C(F)(F)F` (stereo not given), 85%; with `CCOc1ccc2nc(N(CCCn3ccnc3)C(=O)C=Cc3cccs3)sc2c1.Cl`, 97%. Turning to `Nc1ccc2nc(C=Cc3ccccc3)[nH]c2c1`, the Inhibition stood at 92%. Turning to `CC(C)NCc1cccc(-c2ccc(NC(=O)c3ccc(C#N)cc3)cc2)c1.O=C(O)C(F)(F)F`, the Inhibition was 99%.

Regarding `O=C(N[C@H]1CCN(Cc2ccc(OCCCN3CCCCC3)cc2)C1)c1ccc2ccccc2c1`, the Inhibition came out at 97%.

With `CC(C)[C@H](NC(=O)c1ccc(O)c(-c2ccc(Cl)c(Cl)c2)c1)C(=O)NCCN1CCCC1`, the Inhibition turned out to be 98%. Consider `CC[C@H](C)CNC(=O)c1ccnc(-c2ccc(CNCCCc3ccccc3)cc2)c1.O=C(O)C(F)(F)F`, for which the Inhibition came out at 100%. For the molecule `CS(=O)(=O)c1ccc(CNCc2cccc(-c3cccc(-c4nc5cc(F)ccc5[nH]4)c3)c2)cc1.O=C(O)C(F)(F)F`, the Inhibition was determined as 100%. In turn, `COc1ccc2nccc([C@@H](O)CN3CCC(NC(=O)c4cc5c(F)cc(F)cc5[nH]4)CC3)c2n1` displayed an Inhibition of 100%.
